# PLK1 PBD inh: qHTS for Inhibitors of PLK1-PDB (polo-like kinase 1 - polo-box domain): Primary Screen. Potency, µM, for the others: max response, negative = inhibition, hits mostly inhibitors. AID 720504, 2013. Plk1 PBD binding of FITC phosphopeptide, fluorescence polarization. 360,000 compounds, 2.8% hits; note: series mostly up to about 57 µM; nearly all actives have a fitted effect of over 65% in size
# Target sequence (P53350 whole entry, looked up, the tested form may be a part): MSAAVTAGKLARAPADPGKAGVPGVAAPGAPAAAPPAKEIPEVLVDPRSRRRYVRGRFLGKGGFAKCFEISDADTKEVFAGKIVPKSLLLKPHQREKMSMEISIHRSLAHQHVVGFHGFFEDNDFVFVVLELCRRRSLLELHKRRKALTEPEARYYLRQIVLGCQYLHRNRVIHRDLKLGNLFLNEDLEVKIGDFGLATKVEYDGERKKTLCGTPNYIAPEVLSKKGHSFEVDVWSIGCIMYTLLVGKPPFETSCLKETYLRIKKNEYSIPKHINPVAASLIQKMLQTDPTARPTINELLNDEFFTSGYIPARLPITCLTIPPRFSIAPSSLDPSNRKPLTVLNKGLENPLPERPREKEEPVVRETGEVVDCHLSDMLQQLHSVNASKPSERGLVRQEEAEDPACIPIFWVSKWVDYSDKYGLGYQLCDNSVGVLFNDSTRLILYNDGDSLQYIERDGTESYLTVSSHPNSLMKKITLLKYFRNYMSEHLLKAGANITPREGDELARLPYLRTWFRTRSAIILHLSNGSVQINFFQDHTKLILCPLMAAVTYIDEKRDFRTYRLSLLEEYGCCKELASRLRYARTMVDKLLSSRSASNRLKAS
# Sfp inh: qHTS Assay for Inhibitors of Bacillus subtilis Sfp phosphopantetheinyl transferase (PPTase) | 310,000 compounds, 3.5% hits | Biochemical Sfp PPTase activity, qHTS | Potency, µM, inactives show largest response in the series, negative = inhibition, hits mostly inhibitors | 4'-phosphopantetheinyl transferase ffp (Bacillus subtilis), Q9F4F7;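 note: the enzyme is Sfp with the accession as filed and its product quenches rhodamine fluorescence; 0% = enzyme reaction without inhibitor and -100% = no enzyme wells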
#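 Fluorescence-quenching assay with 15 nM Sfp, 5 uM rhodamine-CoA and 12.5 uM BHQ-2-labelled ybbR peptide in pH 7.6 Hepes/MgCl2 buffer. Enzyme was pre-incubated with compound for 15 min at room temperature. Rate was taken from the 30-min fluorescence change (525/598 nm).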
# mIDH1 inhibitor: qHTS for Inhibitors of mutant isocitrate dehydrogenase 1 (IDH1): qHTS; IDH1-R132H enzyme, NADPH consumption, diaphorase/resazurin fluorescence; Potency, µM (top dose mostly 76.6 µM), inactives show at the top dose activity change, negative = inhibition, hits mostly inhibitors; 390,000 compounds, 0.093% hits; AID 602179, 2012; note: nearly all actives have a fitted effect of over 65% in size
#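 IDH1-R132H (0.5 ug/mL) preincubated 30 min with compound, then NADPH (0.016 mM) and alpha-KG (2 mM) added; 80 min at RT, pH 7.5. Remaining NADPH coupled via diaphorase/resazurin to fluorescence (540/590 nm); concentration-response curves normalized to no-enzyme control.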
# VDR inh: Inhibitors of the vitamin D receptor (VDR): qHTS. 400,000 compounds, 0.93% hits. VDR-SRC2-3 peptide fluorescence polarization, 2 h. AID 504847, 2011. Vitamin D3 receptor (Homo sapiens), P11473. Potency, µM, without a hit: max response, negative = inhibition, actives largely listed as inhibitors
#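 Fluorescence polarization assay of small-molecule disruption of VDR binding to coregulator peptide SRC2-3. Compounds and controls pin-transferred, then read after 2 h incubation at ambient room temperature.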
# TrxR1 substrate: qHTS Assay for Substrates of Mammalian Selenoprotein Thioredoxin Reductase 1 (TrxR1): qHTS. 390,000 compounds, 0.01% hits. purified TrxR1 substrate turnover, NADPH consumption readout. Thioredoxin reductase 1, cytoplasmic (Rattus norvegicus), O89049. Potency, µM (series often up to 114 µM), without a hit: at the top dose activity change, negative = substrate turnover; note: nearly all actives have a fitted effect of over 50% in size
#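 Rat TrxR1, dispensed at 90 nM, was prereduced with 400 uM NADPH (final) for 5 min at ~22 deg C, then incubated with compound 15 min before 400 uM selenite. A first-read NADPH fluorescence drop versus no-compound background flagged substrates.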
# rTrxR1 inhibitor: qHTS Assay for Inhibitors of Mammalian Selenoprotein Thioredoxin Reductase 1 (TrxR1): qHTS | recombinant rTrxR1, NADPH fluorescence consumption, selenite substrate | Potency, µM (doses to about 114 µM), inactives show at the top dose activity change, negative = inhibition, usual class: inhibitors | 390,000 compounds, 1% hits; note: nearly all actives have a fitted effect of over 65% in size
#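 Rat TrxR1 (90 nM in the dispensed reagent) was pre-reduced with 400 uM NADPH for 5 min at room temperature, then incubated with compound for 15 min. After 400 uM selenite was added, NADPH fluorescence (Ex 340/Em 450 nm) was followed for 8 min.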
# An asterisk follows results filed as active; ? = inconclusive; nt = no result shown; ! = not confirmed by another sample; [ ] = another dose, or the depositor's remark. Compounds with a hit are over-represented: about 5.2% of the library has one in this group of screens. Calls come from the whole dose curve; as a rule, active = well fitted curve in the direction sought with a large enough effect; inconclusive = small, poorly fitted or top-dose-only effect, or another doubt; inactive = no such curve, though single readings can be large; an effect the other way counts as inactive or inconclusive. Unless noted, % is set by controls: 0 for no effect and ±100 for the full control effect; potency is the fitted concentration of half-maximal effect.
SMILES,PLK1 PBD inh,Sfp inh,mIDH1 inhibitor,VDR inh,TrxR1 substrate,rTrxR1 inhibitor
C=CCOc1cccc(NC(=O)c2ccccc2SC)c1,27µM*,8%,-5%,-19%,-7%,14%
O=C(CCl)Nc1cccc(S(=O)(=O)NC2=NCCC2)c1,-14%,21%,2%,2%,4%,28µM*
c1ccc(COc2cccc(-c3cc4nc(NCc5cccs5)ccn4n3)c2)cc1,5%,nt,nt,nt,nt,nt
Cc1ccc([N+](=O)[O-])cc1NC(=O)c1ccc(CSc2ccccc2)cc1,-1%,32µM*,6%,-2%,-8%,-8%
Cn1c(=O)c2c(ncn2CC(=O)Nc2cccc(S(=O)(=O)Nc3ccccc3F)c2)n(C)c1=O,30µM*,56µM*,1%,-20%,9%[57.1 µM],25%[57.1 µM]
CC(C)NC(=O)COc1coc(CN2CCN(Cc3ccccc3)CC2)cc1=O,-10%,16%,-2%,-17%,-2%,12%
COC(=O)c1ccccc1NC(=O)c1nc(S(=O)(=O)Cc2cccc(C)c2)ncc1Cl,nt,nt,-20%,?,8%,1.4µM*
Cc1ccc(NC(=O)CSc2nnc(-c3ccccc3)n2C)cc1,nt,nt,nt,nt,3%,1%
CCN(CC)c1ccc(S(=O)(=O)Nc2cc(Cl)ccc2Cl)cc1NC(=S)NC(=O)C1CCCC1,9.5µM*,-13%,-7%,-24%,-17%,-15%
Cc1ccc(-c2cc[n+](Cc3ccccc3)cc2)cc1,19µM*,15%,1%,?,26%[57.1 µM],-3%[57.1 µM]
CCOC(=O)OCC1OC(c2ccccc2)C=CC1Oc1ccc2oc(=O)cc(C)c2c1 (stereo not drawn),nt,7%,nt,nt,nt,nt
CCN1CCN(c2cc(=O)n(C3CCCCC3)c(=O)[nH]2)CC1,-4%,20%,12%,-12%,10%[57.1 µM],-1%[57.1 µM]
CCOc1ccc(CCNC(=O)c2ccc3c(c2)N(Cc2ccccc2)C(=O)c2ccccc2S3=O)cc1OCC (stereo not drawn),nt,nt,-2%,-10%,1%,20%
CCOc1ccc(OCC(=O)c2c(O)c3ccccc3oc2=O)cc1,?,28µM*,-3%,-6%,3%[57.1 µM],-41%
CS(=O)(=O)c1ccc(C(=O)OCC(=O)NCc2cccs2)cc1[N+](=O)[O-],-27%,nt,-13%,?,10%[57.1 µM],1.8µM*
CCOC(=O)C(C)Sc1ccc2nnc(-c3ccc(OCC)cc3)n2n1 (stereo not drawn),nt,nt,nt,-2%,-11%,-21%
O=S(=O)(/N=C/c1c(O)ccc2ccccc12)c1ccccc1,15µM*,-1%,22%,-4%,4%[57.1 µM],4%[57.1 µM]
CC(=O)Nc1ccc(N/C(=N\S(=O)(=O)c2ccccc2)c2ccccc2)cc1,-2%,11%,1%,-7%,-12%,-14%
CC(C)C[C@@H](CC(=O)N[C@H](CC(=O)N[C@@H]1CCCC[C@H]1C(=O)N[C@H](CC(=O)N[C@@H](CCC(=O)O)CC(=O)O)CC(C)C)C(C)C)NC(=O)[C@@H]1CCCC[C@H]1N,nt,-16%,nt,-5%,nt,nt
CC(C)(C)CC(C)(C)N=C1Nc2ccc(Cl)cc2N[C@]12C[C@H]1CCCC(=O)N3CC[C@@H](C2)[C@@H]13,nt,nt,nt,nt,-3%,-7%
CN(C)CCCN(C(=O)c1ccc([N+](=O)[O-])o1)c1nc2cc3c(cc2s1)OCO3,-9%,-4%,17%,7%,-7%,50µM*
CSc1nc(-c2ccco2)cc(C(F)(F)F)c1C#N,17µM*,1%,2%,-25%,21%[57.1 µM],-6%[57.1 µM]
COc1cccc(-n2ccn(CC(=O)NCCc3ccccc3)c(=O)c2=O)c1,-7%,8%,-5%,16%,0%,13%
O=C(Nc1nc(=O)c2ccccc2s1)c1ccccc1,-14%,50µM*,10%,?,-2%[57.1 µM],6%
COc1ccccc1-c1oc2ccccc2c(=O)c1O,nt,5%,nt,6%,nt,nt
SMILES,PLK1 PBD inh,Sfp inh,mIDH1 inhibitor,VDR inh,TrxR1 substrate,rTrxR1 inhibitor
Cc1cc(OC(C)C(=O)Nc2ccncc2)ccc1Cl (stereo not drawn),-9%,9%,-1%,1%,5%[2.29 µM],19%
Cc1nc2ccc(S(=O)(=O)N(C)CC(=O)Nc3ccc(C(C)C)cc3)cc2s1,nt,nt,nt,7%,-4%,-10%
CCOC(=O)[C@]12CCC=C1N(Cc1ccc3c(c1)OCO3)C(=O)[C@H](CC(=O)NCC1CCCCC1)C2,-2%,nt,nt,nt,nt,nt
CCCc1cc(NC(=O)CCl)n(-c2ccccc2)n1,-9%,5%,7%,-4%,-1%,50µM*
Oc1ccc(OCc2ccccc2)cc1,nt,17%,nt,-6%,nt,nt
O=C(c1ccc([N+](=O)[O-])o1)N1CCN(c2nc3c(Cl)cccc3s2)CC1,-6%,nt,8%,-9%,-8%,40µM*
CCS(=O)(=O)Nc1ccc(-c2cn3ccsc3n2)cc1,nt,nt,nt,0%,0%[57.1 µM],5%[57.1 µM]
N#Cc1cccc(NC(=O)CCNS(=O)(=O)c2ccc3c(c2)CCN3C(=O)C2CC2)c1,nt,nt,2%,18%,-6%[57.1 µM],-5%[57.1 µM]
O=C(Nc1ccccc1)Nc1cc(S(=O)(=O)N2CCOCC2)ccc1N1CCCC1,21µM*,?,1%,-11%,-11%,-11%
COc1ccc(NC(=O)Cn2c(C)c3cnn(-c4ccccc4)c(=O)c3c2C)c(OC)c1,nt,nt,0%,14%,-6%,-7%
COc1cc(OC)c(NC(=O)CC(c2cccs2)N2Cc3ccccc3C2=O)cc1Cl (stereo not drawn),nt,nt,30%,-9%,-11%,-7%
Cc1ccc(C2CC(=O)N3CN(Cc4ccco4)CSC3=C2C#N)cc1 (stereo not drawn),27µM*,2.2µM*,8%,?,-3%,?
O=C(Oc1ccc(=O)n(-c2ccccc2)n1)c1ccc(Cl)cc1,?,89µM*,2%,0%,6%[57.1 µM],?
COCCNc1ncnc2ccc(-c3ccccc3C(F)(F)F)cc12,nt,56µM*,nt,?,nt,nt
CCCS(=O)(=O)c1c(S(=O)(=O)CCC)c2c(N)cccn2c1C(=O)c1ccc(F)cc1,-20%,22µM*,5%,6%,-15%,-18%
CN(Cc1ccco1)c1ncnc2ccc(-c3ccoc3)cc12,nt,-20%,nt,50µM*!,2%,-33%
O=C(NNc1ccccc1F)c1cccs1,nt,nt,nt,?,6%,-34%
O=C1C2=C(S[C@@H]3O[C@H](CO)[C@@H](O)[C@H](O)[C@H]3O2)C(=O)c2ccccc21,nt,?,nt,35µM*,nt,nt

# Compound activity from PubChem BioAssay.
